An excerpt weighted towards active compounds, which were near 7.3% of everything screened.
RORg inh – inhibitors of mouse ROR gamma transcriptional activity | Drosophila S2 Gal4-RORgamma UAS-luciferase reporter, 20 h | Potency, µM (titrated, usually from 53.6 µM), for the others: top-dose activity change, negative = inhibition, most hits filed as inhibitors | hit rate 5.4% among 310,000; also: nearly all actives have a fitted effect of over 60% in size
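Luciferase reporter read in Schneider cells carrying Gal4-RORγ (mouse) and UAS-Photinus luciferase; cells given compound 1 h before 700 uM copper sulfate induction, then incubated 20 h at ambient temperature.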
VP16 counter – inhibits Gal4-VP16 luciferase reporter, ROR gamma counter-screen | Drosophila S2 Gal4-VP16 UAS-luciferase, luminescence, 20 h | Potency, µM (series often up to 53.6 µM), for the others: top-dose activity, negative = inhibition, actives largely listed as inhibitors | hit rate 3.5% among 310,000 | AID 2546;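 also: Gal4-VP16 expression switched on by copper sulfate through the metallothionein promoter; nearly all actives have a fitted effect of over 50% in size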
Tau fluor cs – counter-screen for tau fibril formation inhibitors; tau K18 P301L Alexa594 fluorescence, heparin fibrillization; Potency, µM (highest dose often 57.7 µM), without a hit: top-dose activity change, negative = decrease; hit rate 0.93% among 280,000; also: nearly all actives have a fitted effect of over 55% in size
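Human tau K18 P301L (15 uM unlabeled, 0.24 uM Alexa 594-labeled) in 100 mM sodium acetate pH 7 with 20 uM heparin, 6 hr at 37 C. ThT 30 uM added, 1 hr ambient; Alexa 594 FP and total fluorescence read at 555/632 nm.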
Tau fibril ThT – tau fibrillization inhibition (ThT binding); P10636; recombinant tau K18 P301L (four-repeat tau fragment), heparin-induced fibrillization, ThT fluorescence; Potency, µM (titrated, usually from 57.4 µM), without a hit: at the top dose activity, negative = inhibition, hits mostly inhibitors; hit rate 2.1% among 270,000; AID 1460; also: nearly all actives have a fitted effect of over 55% in size
Target sequence (P10636 561-689 P618L limits assumed): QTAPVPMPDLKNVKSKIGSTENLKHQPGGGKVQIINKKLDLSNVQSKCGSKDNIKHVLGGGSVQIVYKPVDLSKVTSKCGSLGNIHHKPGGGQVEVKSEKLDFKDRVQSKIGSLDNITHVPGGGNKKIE
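Recombinant human tau K18 fragment […] carrying P301L, 15 uM unlabeled plus 0.24 uM Alexa 594-labeled, was fibrillized with 20 uM heparin in 100 mM sodium acetate pH 7 for 6 hr at 37 C; 30 uM ThT fluorescence read after 1 hr.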
Tau FP inhib – inhibitors of human tau fibril formation. P10636. K18 P301L tau heparin fibrillization, Alexa594 FP, 6 h. Potency, µM (doses to about 57.7 µM), for the others: at the top dose activity, negative = inhibition, usual class: inhibitors. hit rate 0.39% among 280,000; also: nearly all actives have a fitted effect of over 55% in size
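Compound effects on tau fibrillization are measured by Alexa 594 fluorescence polarization (ex 555, em 632 nm). K18 P301L tau is used at 15 uM with 0.24 uM labeled tracer, and 20 uM heparin induces aggregation over 6 hr at 37 C.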
The depositor's hits bear a star; ? = inconclusive; · = no result given; [ ] = another dose, or the depositor's remark. Calls follow the shape of the dose curve; as a rule, active = well fitted curve in the direction sought with a large enough effect; inconclusive = small, poorly fitted or top-dose-only effect, or another doubt; inactive = no such curve, though single readings can be large; an effect the other way counts as inactive or inconclusive. % is scaled to controls: 0 for no effect and ±100 for the full control effect; potency is read from the fitted curve at half-maximal effect.

SMILES | RORg inh | VP16 counter | Tau fluor cs | Tau fibril ThT | Tau FP inhib
O=C(N/N=C\c1ccc(-c2ccc([N+](=O)[O-])cc2)o1)c1ccc2c(c1)OCO2 | -37.3% | ? | ? | 0.891µM* | 7.5%
CC1=C(C#N)C(=O)NC(=O)/C1=C/c1ccc(-c2ccc(S(N)(=O)=O)cc2)o1 | -2.3% | 14.2% | ? | 15.8µM* | -18.1%
Nc1nc(-c2ccccc2)c(N=Nc2cccnc2)s1 | ? | -7.1% | ? | 2.82µM* | 4.2%
COc1ccc(/C=N/Nc2ccccn2)cc1O | -33.5% | -1.7% | -13.9% | ? | 9.1%
Cc1cccc(OCCn2c(-c3ccco3)nc3ccccc32)c1 | 15.8µM* | -2.3% | -14.5% | ? | 12.2%
CCOc1ccc(S(=O)(=O)N2CCC(C(=O)NCc3ccncc3)CC2)cc1C | 19.3% | 2.2% | · | · | ·
C/C(=N\Nc1ccccn1)c1ccc2c(c1)OCO2 | ? | ? | -19.1% | ? | 3.4%
CCn1c(=O)c(=O)n(CC)c2cc(N3CCCCC3)c(NC(=O)c3ccccc3OC)cc21 | · | · | -3.2% | -14.1% | 0.3%
S=C(Nc1ccccc1)Nc1nc2ccccc2n1CCOc1ccc(Br)cc1 | 1.78µM* | 2.24µM* | -18.4% | 12.7% | -1.8%
Cc1cccc(Cl)c1NNC(=O)Nc1c([N+](=O)[O-])c(C)nn1C | 23.3% | 0.7% | -27.5% | · | 0.1%
C/C(=N\NC(=O)c1ccccc1)c1cc2cc([N+](=O)[O-])ccc2oc1=O | 7.94µM* | 5.01µM* | -14.7% | ? | 5.7%
CC1CCN(c2ccccc2NC(=O)c2ccc(F)cc2)CC1 | -6.3% | -13.7% | -3.6% | -0.8% | -5.6%
CC(=O)Oc1ccccc1N(C(C)=O)S(=O)(=O)c1ccc2ccccc2c1 | ? | -4.0% | -2.0% | -7.1% | 4.7%
Fc1ccc(-c2noc3ncnc(NCc4cccc(Cl)c4)c23)cc1 | · | · | -18.9% | -4.3% | -16.6%
CN(C)NC(=S)NC1CC2CCC1C2 (configuration not stated) | 5.62µM* | 12.6µM* | ? | · | 10.0%
Cn1cc(Cl)c(-c2n[nH]c(=S)n2-c2ccccc2)n1 | -39.7% | -5.8% | 7.1% | -1.0% | 0.3%
O=C(CC1SC(=NCCc2ccccc2)N(/N=C/c2cccs2)C1=O)Nc1ccc(Cl)cc1 (configuration not stated) | 0.501µM* | 0.794µM* | -0.7% | 4.9% | 0.2%
Cc1ccc(SCc2[nH]nc3c2C(C(C)C)C(C#N)=C(N)O3)cc1 (configuration not stated) | 6.4% | -4.4% | -19.3% | -4.8% | 2.9%
Cc1cc(C)cc(NC(=O)C2CCCN(c3nnc(C)c4c(C)n(-c5ccccc5)nc34)C2)c1 (configuration not stated) | · | · | -0.6% | -3.3% | 3.2%
N#C/C(=C/c1ccc(O)c(O)c1)C(=O)OC/C=C/c1ccccc1 | · | · | 11.2µM*[quencher] | 11.2µM* | ?
COc1ccc(NC(=O)CSc2nc3ccccc3n2CC(=O)NCc2ccc(F)cc2)cc1 | · | · | -17.8% | -11.3% | ?
COc1ccc2c(c1)O[C@H](c1ccc3c(c1)OCO3)[C@@H](OC(=O)Nc1ccc(C)c(Br)c1)C2=O | ? | -1.2% | -23.1% | ? | -6.8%
Cc1ccc(NC(=O)Nc2nnc(Cc3ccc([N+](=O)[O-])cc3)s2)cc1C | ? | ? | 5.01µM*[quencher] | ? | ?
CC(C)SCc1cc(N2CCCC2)nc(-c2ccccc2)n1 | 12.6µM* | -5.3% | -12.1% | -9.4% | -11.4%
Cc1sc2nc(SCC(=O)NCc3ccco3)n(CCc3ccccc3)c(=O)c2c1C | 12.6µM* | ? | -1.8% | -6.0% | -2.1%
SMILES | RORg inh | VP16 counter | Tau fluor cs | Tau fibril ThT | Tau FP inhib
O=C(N/N=C/c1cn(Cc2ccccc2)c2ccccc12)c1ccncc1 | 2.82µM* | ? | 25.1µM*[quencher] | ? | 14.1%
CCCn1c(=O)c(C(=O)NCCc2ccc(OC)c(OC)c2)c(O)c2ccccc21 | 11.2µM* | ? | · | · | ·
COC(=O)c1ccc(CSc2nc3c(c(=O)[nH]2)CCC3)cc1 | · | · | -9.5% | 0.1% | -11.7%
CCN(CC)CCCNC(=O)c1ccc2c(c1)sc1nc(-c3ccc(C)cc3)cn12 | · | · | -26.9% | ? | 4.4%
CC(=NC1CC1)C1=C(O)c2ccccc2C1=O | 25.8% | 3.8% | -2.1% | -9.9% | -0.6%
Cc1ccc(NC(=S)/N=C(\N)Nc2nc(C)c3cc(C)c(C)cc3n2)cc1C | 2.24µM* | 5.01µM* | -22.4% | ? | 0.1%
